TbREL1 inh = TbREL1 inhibition, primary screen; hit rate 0.49% among 89,000; inhibition, % at 9.66 µM; TbREL1 RNA ligation, FRET fluorescence; P86926; AID 1117264;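 active = inhibition above the mean inhibition across all screened compounds plus 3 SD, cut at about 11% in these data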;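 also: 0% = plate median of test wells and 100% = NSC42067 control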
Target sequence (P86926 whole entry, looked up): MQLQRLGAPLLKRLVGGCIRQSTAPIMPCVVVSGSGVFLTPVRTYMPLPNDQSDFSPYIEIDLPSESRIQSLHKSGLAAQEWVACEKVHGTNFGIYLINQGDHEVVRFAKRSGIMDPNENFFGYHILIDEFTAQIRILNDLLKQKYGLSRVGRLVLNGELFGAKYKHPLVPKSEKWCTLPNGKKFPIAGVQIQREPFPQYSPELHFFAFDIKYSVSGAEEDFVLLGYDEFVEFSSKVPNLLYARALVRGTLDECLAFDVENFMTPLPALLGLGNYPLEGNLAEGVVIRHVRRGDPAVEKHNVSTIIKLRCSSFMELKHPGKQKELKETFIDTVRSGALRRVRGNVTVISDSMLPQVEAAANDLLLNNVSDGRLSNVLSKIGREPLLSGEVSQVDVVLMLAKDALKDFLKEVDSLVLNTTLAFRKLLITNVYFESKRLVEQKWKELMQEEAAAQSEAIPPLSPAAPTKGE
TbREL1 confirm = TbREL1 inhibition, confirmation | inhibition, % at 9.66 µM | TbREL1 RNA ligation, FRET fluorescence | shares compounds with TbREL1 inh | AID 1117282 | hit rate 37% among 390;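 active = mean inhibition across replicates above a set limit taken from the earlier primary screen, cut at about 11% in these data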;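 also: 0% = REL1 with substrate and DMSO and 100% = REL1 plus control inhibitor NSC42067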
Starred values were filed as active, the others as inactive. This is one part of a sample in which hits are shown more often than they occur.

SMILES	TbREL1 inh	others
C[C@H]1[C@@H](NC(=O)C2CCCCC2)CC[C@@]23CCCN2C(=O)CCC[C@@H]13	-3
CC(C)C[C@H](NC1(C(=O)NCCc2c[nH]c3ccccc23)CCN(C)CC1)C(=O)NCCCc1ccccc1	2
COc1ccc(OC)c(S(=O)(=O)N(CCc2ccc(OC)c(OC)c2)Cc2cccs2)c1	2
CCOC(=O)[C@@H](NC(=O)[C@@H]1CC=C[C@@H]2CCN(Cc3ccc(Cl)cc3)C(=O)[C@@H]21)C(C)C	0
CN(C(=O)/C=C/c1ccco1)c1ccccc1C(=O)O	2
O=C(Cc1ccccc1Cl)NCCN1C(=O)C2C3C=CC(C3)C2C1=O (stereo not drawn)	3
CCOC(=O)Cc1nnc(NC(=O)c2ccccc2OCC)s1	-2
Cc1ccc(N2C(=O)c3ccc(N)cc3C2=O)cc1C	5
O=C1CCC[C@H]2[C@@H](Cc3ccccc3)[C@@H](O)CC[C@]23CCCN13	-3
Cc1nc(S/C(=C\c2ccc(OCc3ccccc3Cl)cc2)C(=O)O)n[nH]1	0
O=C(Nc1ccon1)c1ccc(S(=O)(=O)N2CCOCC2)cc1	13*	TbREL1 confirm=5
C=CCN=C1NC(c2ccc(F)cc2)C(C(=O)OC)=C(C)N1Cc1ccccc1C(F)(F)F (stereo not drawn)	14*	TbREL1 confirm=14*
O=C(CCN1C(=O)/C(=C\c2ccccc2)SC1=S)Nc1ccc(C(=O)O)cc1	1
Cc1cc(-c2n[nH]c(=S)n2N=Cc2ccc(OCc3ccccc3)cc2)n[nH]1	-2
C#CCNC(=O)C[C@@H]1C(=O)N(CCc2ccc(Cl)cc2)C2=CCCCC[C@]21C(=O)OC	-3
COc1c(O)cc2oc(-c3ccc(O)cc3)cc(=O)c2c1O	-2
Cc1ccccc1NC(=S)N(CCN(C)C)C(C)c1ccccn1 (stereo not drawn)	14*	TbREL1 confirm=3
CCOC(=O)Cc1nnc(NC(=O)c2ncn[nH]2)s1	11*	TbREL1 confirm=7
CN(C)C(=O)N1CCN(C(=O)[C@H]2O[C@@H](n3ccc(N)nc3=O)[C@H](O)[C@@H]2O)CC1	0
O=c1c(-c2cccc([N+](=O)[O-])c2)[n+]([O-])c2ccccc2n1O	12*	TbREL1 confirm=4
CCCCCCCCN1C(=O)[C@@H](CC(=O)NCCC(C)C)C[C@@]2(C(=O)OC)C1=C[C@H](C(C)C)O[C@@H]2C1CC1	0
COC(=O)C1=C(C)N(Cc2ccc(C(F)(F)F)cc2)C(=NCc2ccccc2C(F)(F)F)NC1c1ccccc1C(F)(F)F (stereo not drawn)	17*	TbREL1 confirm=23*
CCc1ccc(OCCNc2cc(N3CCNC(C)C3)ccc2[N+](=O)[O-])cc1 (stereo not drawn)	12*	TbREL1 confirm=9
O=C(CCn1nnc2ccccc21)N1CCN(c2cccc(C(F)(F)F)c2)CC1	0
COc1ccc2cc(-c3cn(C(=O)N(c4ccccc4)c4ccccc4)nn3)ccc2c1	1
SMILES	TbREL1 inh	others
CC(c1ccccc1)n1cc(C(=O)NCCCN2CCCC2)nn1 (stereo not drawn)	0
CCOC(=O)CNC(=O)C(Cc1ccc2c(c1)OCO2)NC(C)=O (stereo not drawn)	-1
O=C(Nc1nc2c(s1)CCc1ccccc1-2)c1ccco1	0
CCOc1cccc(-c2nn3c(-c4cccc(C)c4)nnc3s2)c1	5
COC(=O)CN(c1cc(Cl)ccc1OC)S(=O)(=O)c1ccc(C)cc1	3
Brc1ccc(COc2cccc3cccnc23)cc1	4
CCCCNC(=O)O[C@H]1CC[C@@]23CCCN2C(=O)CCC[C@H]3[C@H]1C	-5
CCOc1ccccc1NC(=O)CSc1nnc(SCc2ccccc2)s1	1
C#CCOCCOCCOCCNc1nc(N2CCN(C(=O)[C@H]([C@@H](C)CC)n3cc([C@@H](N)CO)nn3)CC2)nc(N2CCN(C(=O)[C@H](CCCCN)n3cc([C@@H](N)CO)nn3)CC2)n1	5
Cc1cccc(-n2c(=O)[nH]c3c(C(N)=O)nc(C(C)C)nc32)c1	0
NC(Cc1ccc(C(F)(F)F)cc1)c1csc(Nc2nncc3ccccc23)n1 (stereo not drawn)	10
C=CCN=C1NC(c2ccccc2C(F)(F)F)C(C(=O)OC)=C(C)N1Cc1cccc(C(F)(F)F)c1 (stereo not drawn)	15*	TbREL1 confirm=18*
OCCOCCn1c(CCNc2nc(-c3ccc(F)cc3)cs2)nc2cc(C(F)(F)F)ccc21	-4
O=C(O)c1ccc([N+](=O)[O-])cc1	2
CC(O)CNc1ncnc2cc(-c3ccc(F)cc3)sc12 (stereo not drawn)	7
COc1cc2c(cc1OC)-c1cc(NCc3ccccn3)nc(=O)n1CC2	21*	TbREL1 confirm=23*
C#CCOCCOCCOCCNc1nc(N2CCN(C(=O)[C@H](CCC(=O)O)n3cc(C(N)Cc4ccc(O)cc4)nn3)CC2)nc(N2CCN(C(=O)[C@H](CCC(=O)O)n3cc(C(N)Cc4ccc(O)cc4)nn3)CC2)n1 (stereo partly drawn)	3
Cc1cccc(-c2nnc(SCC(=O)c3ccc(F)cc3)n2C)c1	-3
c1ccc(C[C@H]2CNCCN2CCCCC2CCCCC2)cc1	6
Cc1ccc2nsnc2c1NC(=O)Cc1ccc(Cl)cc1	-1
CCOc1ccc(-n2c(SCC(=O)Nc3cc(C)c(NC(=O)c4ccccc4)cc3OC)nnc2-c2ccncc2)cc1	-1
COc1ccc(CC(N)c2csc(NC(=O)Nc3cccc(C(F)(F)F)c3)n2)cc1 (stereo not drawn)	5
O=[N+]([O-])c1ccccc1/C=C/C1Nc2cccc3cccc(c23)N1	-2
C(=C\c1ccccc1)/CSc1nc2ncccc2[nH]1	0
O=C(/C=C/c1ccc(Cl)cc1)NCCc1ccccc1	0
SMILES	TbREL1 inh	others
CCCCC(=O)N1CCN(C(=O)c2ccc3nc(C)n(C4CCCC4)c3c2)CC1	-1
CN(C)CCCN(C(=O)c1ccc(S(=O)(=O)N2CCCCC2)cc1)c1nc2cc3c(cc2s1)OCO3	11
NS(=O)(=O)c1ccc(NC(=O)CSc2nnc(-c3cccs3)o2)cc1	0
CCOC(=O)c1csc(NC(=O)C2CCCN(S(=O)(=O)c3ccc(Br)s3)C2)n1 (stereo not drawn)	1
COc1ccc(-c2cc(-c3ccccc3)nc(SCC(=O)Nc3nccs3)c2C#N)cc1	-1
COC(=O)N/N=C(\C)c1ccc(OC(F)F)cc1	4
COC(=O)C1=C(C)N(Cc2ccccc2C(F)(F)F)C(=NCc2ccc(C(F)(F)F)cc2)NC1c1ccc(Cl)cc1 (stereo not drawn)	12*	TbREL1 confirm=18*
CN(C)CCCN(C(=O)c1ccc(C(=O)c2ccccc2)cc1)c1nc2ccc(F)cc2s1	14*	TbREL1 confirm=10
COC(=O)C1=C(C)N(Cc2ccccc2)C(=NCc2ccc3c(c2)OCO3)N[C@H]1c1ccccc1	9
COC(=O)C1=C(C)N(Cc2ccc(F)cc2)C(=S)NC1c1ccccc1 (stereo not drawn)	-8
Cn1c(N=Nc2ccc(N3CCOCC3)cc2)[n+](C)c2ccccc21	23*	TbREL1 confirm=27*
CCN(C(=O)Cn1nnc(-c2ccncc2)n1)c1ccccc1	2
O=C(c1ccccc1)c1nnc(-c2ccccc2F)o1	2
O=C(NCCc1ccccc1)c1ccc(Sc2ccccc2Cl)c([N+](=O)[O-])c1	3
CCN(CC)C(=O)CSc1nnc(-c2ccccn2)n1C	1
Cc1cc(SCC(=O)N/N=C/c2ccc(O)c(O)c2O)c(C)cc1Br	-2
CCOc1ccc2nc(N(CCCN(C)C)C(=O)c3ccc(S(=O)(=O)N4CCCC4)cc3)sc2c1	1
COc1ccc(CC(=O)N2CCN(C(=O)c3ccc4nc(C)n(C5CCCC5)c4c3)CC2)cc1	-3
CC(C)C[C@H](NC1(C(=O)NC2CCCCC2)CCC1)C(=O)NCC(c1ccccc1)c1ccccc1	-1
CC(C)Nc1nc(NCCOc2ccccc2Cl)c2sc(-c3ccccc3)cc2n1	13*	TbREL1 confirm=16*
Cc1ccc(S(=O)(=O)N(CC(=O)NC2CCC(C)CC2)c2cc(C)cc(C)c2)cc1 (stereo not drawn)	0
COc1ccc(CC(N)c2csc(Nc3ccc(C(C)=O)cc3)n2)cc1 (stereo not drawn)	3

Screening results from PubChem.
